One assay deals with Staphylococcus aureus. Conditions: Concentration 32 ug.mL-1;; ASSAY_TEST Inhibition of Bacterial Growth; detection method Absorption (OD600); MEDIA CAMHB; plate type 384well; NBS; CORNING #3640; time 18 hr.
The test system of a further assay is Escherichia coli. Conditions: Concentration 32 ug.mL-1;; ASSAY_TEST Inhibition of Bacterial Growth; detection method Absorption (OD600); MEDIA CAMHB; plate type 384well; NBS; CORNING #3640; time 18 hr.

Data on 33 compounds can be found in ChEMBL document CHEMBL4513146, “CO-ADD screening of Karazin Kharkiv National University (Ukraine) compounds”.

Measured potencies and affinities stand elsewhere.

The Inhibition is the change of the read-out against control, counted positive when it falls. In the case of `COc1ccc(NC(=O)Cn2nc3c(SC4CCCCC4)nccn3c2=O)cc1Cl`, the Inhibition in the assay on Staphylococcus aureus is recorded as -11.83%; in the assay with Escherichia coli, -6.21%.

With `Cc1cc2nn(CC(=O)NCc3ccccc3)c(=O)n2c(Nc2ccc(C)c(F)c2)n1`, the Inhibition with Staphylococcus aureus was -14.43%; in the assay with Escherichia coli, -0.54%.

Turning to `Cc1cccc(C)c1NC(=O)CSc1nnc2c3cc(-c4ccccc4)nn3ccn12`, the Inhibition is -21.6% with Staphylococcus aureus and -21.37% in the assay on Escherichia coli.

For the compound `CCc1nnc2c(SCC(=O)NCc3ccccc3Cl)nc3ccccc3n12`, the Inhibition in the assay with Staphylococcus aureus is on record as 4.41%; in the assay with Escherichia coli, -6.59%.

Take `Cc1ccc(-c2cc3c4nn(CC(=O)Nc5ccc(F)cc5Cl)c(=O)n4ccn3n2)cc1`: the Inhibition in the assay on Staphylococcus aureus is recorded as -0.44%; in the assay with Escherichia coli, -5.61%.

In the case of `O=C(CCc1nnc2c3cc(-c4ccc(Cl)cc4)nn3ccn12)N1CCN(c2ccccn2)CC1`, the Inhibition is reported as 5.65% with Staphylococcus aureus and -0.84% in the assay on Escherichia coli.

For `CCOc1ccccc1NC(=O)Cn1nc2c3cc(-c4ccc(OC)cc4)nn3ccn2c1=O`, the Inhibition in the assay on Staphylococcus aureus is 2.23%; in the assay on Escherichia coli, 5.35%.

Turning to `O=C(Cn1nc2ccc(SCc3ccc(Cl)cc3)nn2c1=O)NC1CCCCC1`, the Inhibition is recorded as 0.02% with Staphylococcus aureus and -9.74% in the assay on Escherichia coli.

In the case of `COc1ccc(-c2cc3c4nnc(SCC(=O)Nc5cc(F)ccc5C)n4ccn3n2)cc1`, the Inhibition with Staphylococcus aureus is -23.41%; in the assay on Escherichia coli it was -20.36%.

In the case of `CCOc1ccc(-n2ccn3c(SCC(=O)Nc4ccc5c(c4)OCCO5)nnc3c2=O)cc1`, the Inhibition in the assay on Staphylococcus aureus was 4.27%; with Escherichia coli, -9.56%.

As for `CCOc1ccc(-n2ccn3c(SCC(=O)Nc4ccc(C)cc4Cl)nnc3c2=O)cc1`, the Inhibition is listed as 8.62% in the assay on Staphylococcus aureus and -1.13% in the assay on Escherichia coli.

Regarding `CCOc1ccc(-n2ccn3c(SCC(=O)Nc4ccccc4C(F)(F)F)nnc3c2=O)cc1`, the Inhibition stood at 16.73% in the assay with Staphylococcus aureus and 2.18% in the assay with Escherichia coli.

As to `O=C(Cn1nc2c(=O)n(-c3ccc(Br)cc3)ccn2c1=O)Nc1ccc(F)cc1F`, the results for the Inhibition with Staphylococcus aureus and with Escherichia coli were 3.27% and -0.82%, respectively.

Regarding `O=C(Cn1nc2ccc(Sc3cccc(F)c3)nn2c1=O)Nc1cccc(Cl)c1`, the Inhibition is reported as -0.09% in the assay with Staphylococcus aureus and -4.86% in the assay with Escherichia coli.

Turning to `Cc1cc(C)cc(NC(=O)Cn2nc3c4cc(-c5ccc(Cl)cc5)nn4ccn3c2=O)c1`, the Inhibition is reported as 2.02% with Staphylococcus aureus and 6.23% in the assay on Escherichia coli.

For `CC(C)Cn1c(=O)c2sccc2n2c(=O)n(Cc3cccc(Br)c3)nc12`, the figures for the Inhibition in the assay on Staphylococcus aureus and with Escherichia coli were 8.88% and -2.43%, respectively.

In the case of `COc1ccc(NC(=O)Cn2nc3c(Oc4ccc(C)cc4)nccn3c2=O)cc1Cl`, the Inhibition in the assay on Staphylococcus aureus is recorded as -1.59%; with Escherichia coli, -3.22%.

For `CCc1ccc(NC(=O)Cn2nc3c(Oc4cccc(OC)c4)nccn3c2=O)cc1`, the Inhibition with Staphylococcus aureus is 5.31%; in the assay with Escherichia coli, -1.12%.

For the compound `Cc1ccc(-c2ccc3nnc(CCC(=O)NCc4cccc(Br)c4)n3n2)cc1C`, the Inhibition is 4.83% with Staphylococcus aureus and -5.02% in the assay with Escherichia coli.

As for `CCOc1ccc(NC(=O)Cn2nc3c(N4CCCC4)nccn3c2=O)cc1`, the Inhibition with Staphylococcus aureus is given as 0.84%; in the assay with Escherichia coli it was -1.53%.

For the compound `Cc1ccc(C)c(Cn2nc3ccc(-c4ccc(C)c(C)c4)nn3c2=O)c1`, the Inhibition is 6.01% in the assay with Staphylococcus aureus and -0.08% in the assay with Escherichia coli.

For `Cc1cc(C)cc(Nc2nc(C)cc3nn(CC(=O)NC4CCCC4)c(=O)n23)c1`, the Inhibition in the assay with Staphylococcus aureus is listed as 11.66%; in the assay on Escherichia coli, 0.01%.

On to `Cc1cc(Br)ccc1NC(=O)Cn1nc2c(Sc3ccccc3)nccn2c1=O`, for which the results for the Inhibition in the assay with Staphylococcus aureus and in the assay with Escherichia coli were 4.58% and -5.92%, respectively.

As for `Cc1cc(C)c(NC(=O)CSc2nc3ccccc3n3c(C)nnc23)c(C)c1`, the Inhibition is 9.68% in the assay with Staphylococcus aureus and -6.86% in the assay on Escherichia coli.

For the compound `CC(C)NC(=O)Cn1nc2nc(Nc3ccc(F)cc3)ccn2c1=O`, the Inhibition with Staphylococcus aureus is 8.74%; with Escherichia coli, -2.64%.

Take `COc1ccc(-c2cc3c4nn(CC(=O)Nc5ccc(C)cc5C)c(=O)n4ccn3n2)cc1`: the Inhibition is given as 1.83% in the assay on Staphylococcus aureus and 2.27% in the assay on Escherichia coli.

Regarding `CCc1cccc(NC(=O)Cn2nc3ccc(SC(C)(C)C)nn3c2=O)c1`, the Inhibition with Staphylococcus aureus is listed as 9.57%; in the assay on Escherichia coli, -1.32%.

As for `Cc1ccc(-c2cc3c4nnc(SCC(=O)Nc5cccc(Cl)c5C)n4ccn3n2)cc1`, the results for the Inhibition with Staphylococcus aureus and with Escherichia coli were -6.47% and -2.31%, respectively.

Consider `CCc1nnc2c(SCC(=O)Nc3ccc(Br)cc3)nc3ccccc3n12`, for which the Inhibition in the assay with Staphylococcus aureus is -16.96%; in the assay on Escherichia coli it was 0.98%.

Turning to `CC(=O)c1ccc(NC(=O)Cn2nc3c4cc(-c5ccc(Cl)cc5)nn4ccn3c2=O)cc1`, the Inhibition in the assay with Staphylococcus aureus was 8.4%; with Escherichia coli, 0.52%.

Turning to `Cc1cc(C)c(NC(=O)Cn2nc3n(C)c(=O)c4c(c(-c5ccccc5)cn4C)n3c2=O)c(C)c1`, the Inhibition in the assay on Staphylococcus aureus amounted to 6.14%; in the assay with Escherichia coli, 1.74%.

Turning to `Cc1cc(C)cc(Oc2nccn3c(=O)n(CC(=O)Nc4ccc(Cl)cc4F)nc23)c1`, the results for the Inhibition in the assay with Staphylococcus aureus and in the assay with Escherichia coli were 18.94% and 4.01%, respectively.

Consider `CCOc1ccccc1NC(=O)Cn1nc2c(Oc3ccccc3)nccn2c1=O`, for which the Inhibition was 5.93% in the assay on Staphylococcus aureus and -3.4% in the assay with Escherichia coli.
